Measurements as given in PubChem BioAssay (NCATS).
Results filed as inconclusive are left out. Calls of active or inactive are those of the source. Unless noted, calls come from the whole dose curve; as a rule, active = well fitted curve in the direction sought with a large enough effect; inconclusive = small, poorly fitted or top-dose-only effect, or another doubt; inactive = no such curve, though single readings can be large; an effect the other way counts as inactive or inconclusive.

Experiments:
[1] = biological target: Mitogen-activated protein kinase 10 (Mus musculus) (UniProt Q61831); assay: JNK3 AlphaScreen Assay (AID 530; active = well fitted curve in either direction with a large enough effect, not every such curve was filed as active;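 note: kinase came from lysate of stimulated human HepG2 cells; signal reports phosphorylation of biotinylated GST-cJun 1-79 at Ser73 with 10 µM ATP; series mostly up to about 57 µM; % is set by controls: 0 for no effect and ±100 for the full control effect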)
Summary of the method: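 Biotinylated GST-cJun(1-79) served as substrate for JNK3 in HepG2 lysates stimulated with IL-1beta and TNF-alpha. ATP was 10 uM final, pH 7.6. Ser73 phosphorylation was quantified by AlphaScreen (680 nm excitation).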

[2] = Cell Viability - HUV-EC-C (AID 542); note: % is set by controls: 0 for no effect and ±100 for the full control effect; nearly all actives have a fitted effect of over 35% in size
Summary of the method: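 Concentration-dependent ATP loss in HUV-EC-C cells is the measure. Exposure lasts 40 hr at 37 °C; luminescence follows CellTiter-Glo addition, and Hill fits give AC50.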

[3] = Cellular Toxicity (caspase-3) H-4-II-E (AID 663); settings: Potency: caspase-3 activation;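 note: cells exposed to compound for 16 hr before readout; 0% = DMSO basal and 100% = 100 µM tamoxifen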
Summary of the method: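 Caspase 3/7 activation measured in H-4-II-E cells in complete culture medium after 16 hr treatment at 37 °C, using luciferase-coupled substrate readout; AC50 values come from Hill-equation fits of normalized concentration-response data.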

[4] = MultiTox-Fluor Cytotoxicity Assay - LYMP1-002 - Live Cells (AID 955);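 note: cells exposed to compound for 16 hours; % is set by controls: 0 for no effect and ±100 for the full control effect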
Summary of the method: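 In this qHTS viability format, lymphoblastoid cells (LYMP1-002, human) received compound for 16 hr at 37 C. Fluorogenic GF-AFC cleavage by viable cells was detected at 405/510 nm after 1 h at room temperature.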

[5] = MultiTox-Fluor Cytotoxicity Assay - LYMP1-003 - Live Cells (AID 962);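 note: cells exposed to compound for 16 hours at 37 °C; 0% = DMSO only and full loss = 92 µM tetraoctylammonium bromide; cytotoxic hits lower the live-cell protease signal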
Summary of the method: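 Human lymphoblastoid line LYMP1-003 in complete culture medium, treated 16 hr with titrated compounds. Viable cells quantified via cell-permeant GF-AFC substrate fluorescence; AC50 derived by Hill fitting.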

[6] = Cell Viability - LYMP1-003 - Assay at 40 hr (AID 964); note: series mostly up to about 92 µM; % is set by controls: 0 for no effect and ±100 for the full control effect; nearly all actives have a fitted effect of over 60% in size
Summary of the method: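 Acute toxicity is scored as a concentration-dependent loss of intracellular ATP in LYMP1-003 cells (2500/well, complete medium) after 40 hr at 37 C, measured by CellTiter-Glo luminescence; AC50 values derive from standard Hill modelling.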

[7] = Cell Viability - LYMP2-009 (AID 968);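 note: series mostly up to about 92 µM; 0% = DMSO alone and the full-kill end = tetraoctylammonium bromide at 92 µM; nearly all actives have a fitted effect of over 55% in size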
[8] = Cell Viability - LYMP2-011 (AID 969);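 note: 0% = DMSO only and full inhibition = 92 µM tetraoctylammonium bromide; nearly all actives have a fitted effect of over 60% in size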
Summary of the method: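 Cells seeded at 2500 per well rest 5 hr before compound addition, then incubate 24 hr at 37 C. CellTiter-Glo reagent is added for 30 min at room temperature before luminescence detection.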

[9] = Cell Viability - LYMP2-006 (AID 978); note: series mostly up to about 92 µM; % is set by controls: 0 for no effect and ±100 for the full control effect; nearly all actives have a fitted effect of over 60% in size
Summary of the method: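 Potency values are Hill-fit AC50s for decreases in intracellular ATP (CellTiter-Glo luminescence). LYMP2-006 lymphoblastoid cells, 2500 per well, were exposed to compound in complete culture medium for 24 hr at 37 C.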

[10] = Cell Viability - LYMP2-007 (AID 979);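 note: cells exposed to compound for 24 h before reading; 0% = DMSO only and the negative end = 92 µM tetraoctylammonium bromide; nearly all actives have a fitted effect of over 60% in size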
Summary of the method: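 Measured via luciferase-based ATP quantitation: lymphoblastoid cells, 24 hr compound exposure at 37 C, AC50 from Hill fits.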

[11] = Cell Viability - LYMP2-018 (AID 985);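 note: plate controls were DMSO only for no effect and tetraoctylammonium bromide at 92 µM for full effect; nearly all actives have a fitted effect of over 50% in size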
Summary of the method: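 In this qHTS viability assay, cells are treated for 24 hr and cellular ATP is quantified by luciferase-based luminescence, with tetraoctylammonium bromide as positive control.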

[12] = Cell Viability - LYMP2-024 (AID 988)
Summary of the method: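 Cells at 2500 per well received compound for 24 hr after a 5 hr settling period. Viability was scored by CellTiter-Glo luminescence, with AC50 from Hill fits.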

[13] = qHTS assay for small molecule activators of the nuclear factor-kappa B (NF-kB) signaling pathway (AID 651749; active = well fitted activation curve with a large enough effect in the signal ratio; the % refers to the signal ratio; note: series mostly up to about 77 µM; % of control where 0% means no effect); settings: NF-kB-bla ME-180 cells, beta-lactamase FRET ratio, 16 h; active compounds read high
Summary of the method: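 Beta-lactamase reporter expression, controlled by NF-kB response elements in ME-180 cells, was quantified fluorometrically via FRET disruption; cells at 2,000/well had been incubated with 23 nL test compound for 16 hr.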

[14] = qHTS assay for small molecule antagonists of the retinoid-related orphan receptor gamma (ROR-gamma) signaling pathway - cell viability counter screen (AID 720652; active = well fitted curve in the direction sought with a large enough effect in the repeat runs; an effect the other way counts as inactive or inconclusive;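 note: CHO reporter cells with doxycycline-induced ROR-gamma expression; series mostly up to about 92 µM; compound exposure lasted 16 hr before ATP read; % is set by controls: 0 for no effect and ±100 for the full control effect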)
Summary of the method: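 ATP-based viability readout in the ROR-gamma reporter CHO cells after 16 hr compound exposure under doxycycline induction.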

[15] = biological target: Nuclear receptor subfamily 1 group I member 2 (Rattus norvegicus) (UniProt Q9R1A7); assay: qHTS assay for small molecule activators of the rat pregnane X receptor (rPXR) signaling pathway (AID 651751; call rule not given here; note: 0% is about no effect); settings: rPXR reporter cells, luciferase (One-Glo), 24 h
[16] = qHTS assay for small molecule activators of the human pregnane X receptor (PXR) signaling pathway (AID 720659; call rule not given here; note: 0% is about no effect)
[17] = Cell Viability - MRC5 (AID 434; calls by dose curve;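 note: potency is the fitted concentration of half-maximal effect; cells exposed to compound for 40 hours at 37 °C; potency reflects cytotoxicity seen as loss of intracellular ATP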); settings: MRC5 lung fibroblast viability, qHTS
Summary of the method: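 Decrease in intracellular ATP, quantified by luciferase light output, reflects compound toxicity toward MRC5 cells exposed for 40 hr in complete culture medium. Concentration-response curves, scaled between DMSO and 100 uM tamoxifen, gave AC50 values.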

[18] = Cell Viability - LYMP2-017 (AID 972); note: series mostly up to about 92 µM; % is set by controls: 0 for no effect and ±100 for the full control effect; nearly all actives have a fitted effect of over 55% in size
Summary of the method: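 In this qHTS format, lymphoblastoid cells in complete medium receive test compound for a day at 37 C before ATP content is quantified by luciferase luminescence. Reported AC50 figures come from standard Hill-equation curve fitting.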

[19] = Cell Viability - LYMP2-021 (AID 974);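 note: compound exposure lasts 24 hours at 37 °C; % is set by controls: 0 for no effect and ±100 for the full control effect; nearly all actives have a fitted effect of over 55% in size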
Summary of the method: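 In qHTS format, compounds are tested against 2500 lymphoblastoid cells per well for 24 h; viable cell number is inferred from ATP-driven luciferase light, and Hill-equation fitting yields AC50 values.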

[20] = Cell Viability - LYMP2-025 (AID 976);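 note: series mostly up to about 92 µM; plate controls were DMSO only for no effect and tetraoctylammonium bromide control for full effect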
Summary of the method: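 Luminescent ATP readout after 24 hr treatment of a human lymphoblastoid line (LYMP2-025, 2500 cells/well, 37 C). Reagent developed 30 min at room temperature; AC50 fitted with the Hill equation.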

Nuclear receptor subfamily 1 group I member 2 (Rattus norvegicus), sequence (Q9R1A7 whole entry, looked up): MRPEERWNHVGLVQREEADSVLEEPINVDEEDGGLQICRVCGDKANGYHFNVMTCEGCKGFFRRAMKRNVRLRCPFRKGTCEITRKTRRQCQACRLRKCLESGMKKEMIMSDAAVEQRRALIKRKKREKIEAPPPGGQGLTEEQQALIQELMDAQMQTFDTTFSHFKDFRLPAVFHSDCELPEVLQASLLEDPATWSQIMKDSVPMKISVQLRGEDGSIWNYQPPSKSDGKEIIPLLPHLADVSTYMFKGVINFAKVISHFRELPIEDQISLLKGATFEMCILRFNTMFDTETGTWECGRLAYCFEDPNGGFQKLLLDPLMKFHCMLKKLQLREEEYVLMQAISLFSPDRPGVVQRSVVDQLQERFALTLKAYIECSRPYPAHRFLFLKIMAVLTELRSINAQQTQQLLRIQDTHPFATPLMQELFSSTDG

ClC(Cl)C(Cl)Cl
inactive: Potency [1] | Potency [2] | Potency [3] | outcome [4] | outcome [5] | Potency [6] | Potency [7] | Potency [8] | Potency [9] | Potency [10] | Potency [11] | Potency [12] | activation [13] -0.991% | Potency [14] | max response [15] 3.27% | outcome [16]

COc1c(C(C)(C)C)cc([N+](=O)[O-])c(C)c1[N+](=O)[O-]
inactive: Potency [17] > 92 µM | Potency [1] | Potency [2] | Potency [3] | outcome [4] | outcome [5] | Potency [6] | Potency [7] | Potency [8] | Potency [18] | Potency [19] | Potency [20] | Potency [9] | Potency [11] | activation [13] -0.667% | Potency [14] | max response [15] 5.88% | outcome [16]

ClC(Br)Br
inactive: Potency [1] | Potency [3] | outcome [4] | outcome [5] | Potency [6] | Potency [7] | Potency [19] | Potency [20] | Potency [10] | Potency [11] | Potency [12] | activation [13] 1.19% | Potency [14] | max response [15] 0.757% | outcome [16]

Brc1ccc(Oc2ccc(Br)cc2Br)c(Br)c1
inactive: Potency [2] | Potency [3] | outcome [4] | outcome [5] | Potency [6] | Potency [7] | Potency [8] | Potency [18] | Potency [10] | activation [13] 0.581%

CC(C)(COCC1CO1)COCC1CO1 (stereo not drawn)
inactive: Potency [17] > 92 µM | Potency [1] | Potency [2] | Potency [3] | outcome [4] | outcome [5] | Potency [6] | Potency [7] | Potency [8] | Potency [18] | Potency [19] | Potency [20] | Potency [9] | Potency [10] | Potency [11] | Potency [12] | activation [13] 0.814% | Potency [14] | max response [15] 1.93% | outcome [16]

O=[N+]([O-])c1ccc(O)c([N+](=O)[O-])c1
inactive: Potency [17] > 92 µM | Potency [1] | Potency [2] | Potency [3] | outcome [4] | outcome [5] | Potency [6] | Potency [7] | Potency [8] | Potency [18] | Potency [19] | Potency [20] | Potency [9] | Potency [10] | Potency [11] | activation [13] 3.32% | Potency [14] | outcome [16]

c1ccc(OCC2CO2)cc1 (stereo not drawn)
inactive: Potency [17] > 92 µM | Potency [1] | Potency [2] | Potency [3] | outcome [4] | outcome [5] | Potency [6] | Potency [8] | Potency [18] | Potency [19] | Potency [20] | Potency [10] | Potency [11] | Potency [12] | activation [13] 0.652% | Potency [14] | max response [15] -1.75% | outcome [16]

CC(C)CC(C)N (stereo not drawn)
inactive: Potency [17] > 92 µM | Potency [1] | Potency [2] | Potency [3] | outcome [4] | outcome [5] | Potency [6] | Potency [7] | Potency [8] | Potency [19] | Potency [20] | Potency [9] | Potency [10] | Potency [12] | Potency [14] | max response [15] 0.275% | outcome [16]

c1ccc(P(c2ccccc2)c2ccccc2)cc1
inactive: Potency [17] > 92 µM | Potency [2] | outcome [5] | Potency [6] | Potency [7] | Potency [8] | Potency [18] | Potency [19] | Potency [20] | Potency [10] | Potency [11] | Potency [12] | activation [13] -0.914% | Potency [14] | max response [15] 2.64%

Oc1ccc(Cl)c(Cl)c1Cl
inactive: Potency [17] > 92 µM | Potency [1] | Potency [2] | Potency [3] | outcome [4] | outcome [5] | Potency [6] | Potency [7] | Potency [8] | Potency [18] | Potency [19] | Potency [20] | Potency [9] | Potency [10] | activation [13] -0.348% | Potency [14] | max response [15] 8.33% | outcome [16]

Nc1cc(Cl)ccc1O
inactive: Potency [1] | Potency [3] | outcome [4] | outcome [5] | Potency [8] | Potency [18] | Potency [19] | Potency [20] | Potency [9] | Potency [10] | Potency [11] | Potency [12] | activation [13] -0.288%
